Screening results as filed in PubChem.
Shown are actives, neighbours in structure and some others; about 11% of the full set was active somewhere.
G9a block: inhibitors of human histone lysine methyltransferase G9a; Q96KQ7; G9a H3K9 monomethylation, AlphaScreen, 2 h; 8.8% of 350,000 active; Potency, µM (top dose mostly 102 µM), for inactives: at the top dose activity, negative = inhibition, usual class: inhibitors; AID 504332; further: on the % scale 0 is the no-effect control and ±100 the full control effect; nearly all actives have a fitted effect of over 75% in size
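AlphaScreen read-out: biotin-H3K9 peptide (500 nM) methylation by 20 nM enzyme with 20 uM SAM, 2 h at room temperature after 15 min compound preincubation; anti-monomethyl H3K9 antibody plus donor/acceptor beads, 10 min dark.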
BAZ2B block: BAZ2B (human) inhibition. Q9UIF8. Potency, µM (top dose mostly 114 µM), without a hit: top-dose activity change, negative = inhibition, actives largely listed as inhibitors. 4.4% of 360,000 active. AID 504333. AlphaScreen BAZ2B-H3K14Ac peptide displacement; further: on the % scale 0 is the no-effect control and ±100 the full control effect; nearly all actives have a fitted effect of over 60% in size
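Complex of BAZ2B and biotin-H3K14Ac (50 nM apiece) forms over 30 min at RT, then faces library compounds up to 110 uM for another 30 min; AlphaScreen beads added, 20 min dark incubation, luminescence read.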
L3MBTL1 inh: L3MBTL1 (human) inhibition; Q9Y468; AlphaScreen L3MBTL1–H3K9me1 peptide binding; Potency, µM (doses to about 57.1 µM), inactives show at the highest dose activity, negative = inhibition, most hits filed as inhibitors; 0.66% of 230,000 active; further: on the % scale 0 is the no-effect control and ±100 the full control effect; nearly all actives have a fitted effect of over 60% in size
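L3MBTL1 50 nM + b-AHA-H3(1-15)K9me1 75 nM, 30 min RT; compound added, 30 min RT; streptavidin donor/Ni-chelate acceptor beads 10 ug/mL each final, 30 min RT dark; AlphaScreen read.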
HP1b chromo inh: inhibitors of HP1-beta chromodomain binding to methylated histone tails; P83916; AlphaScreen HP1-beta / biotin-H3K9me3 peptide binding; Potency, µM (titrated, usually from 114 µM), without a hit: at the top dose activity change, negative = inhibition, usual class: inhibitors; 0.56% of 390,000 active; further: nearly all actives have a fitted effect of over 70% in size
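Compound inhibition of the preformed complex between 50 nM HP1-beta and 50 nM biotinylated H3K9me3 peptide was read by AlphaScreen. Buffer was PBS pH 7.4 with 0.01% Tween-20. Incubations ran 30 min at room temperature, with 10 ug/mL donor/acceptor beads.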
JMJD2A Tudor: inhibitors of human JMJD2A Tudor domain | 4.4% of 390,000 active | AID 504339 | Potency, µM (doses to about 114 µM), without a hit: top-dose activity change, negative = inhibition, hits mostly inhibitors | O75164 | AlphaScreen JMJD2A-Tudor / H3K4me3 peptide binding; further: on the % scale 0 is the no-effect control and ±100 the full control effect; nearly all actives have a fitted effect of over 50% in size
Target sequence (O75164 whole entry, looked up, the tested form may be a part): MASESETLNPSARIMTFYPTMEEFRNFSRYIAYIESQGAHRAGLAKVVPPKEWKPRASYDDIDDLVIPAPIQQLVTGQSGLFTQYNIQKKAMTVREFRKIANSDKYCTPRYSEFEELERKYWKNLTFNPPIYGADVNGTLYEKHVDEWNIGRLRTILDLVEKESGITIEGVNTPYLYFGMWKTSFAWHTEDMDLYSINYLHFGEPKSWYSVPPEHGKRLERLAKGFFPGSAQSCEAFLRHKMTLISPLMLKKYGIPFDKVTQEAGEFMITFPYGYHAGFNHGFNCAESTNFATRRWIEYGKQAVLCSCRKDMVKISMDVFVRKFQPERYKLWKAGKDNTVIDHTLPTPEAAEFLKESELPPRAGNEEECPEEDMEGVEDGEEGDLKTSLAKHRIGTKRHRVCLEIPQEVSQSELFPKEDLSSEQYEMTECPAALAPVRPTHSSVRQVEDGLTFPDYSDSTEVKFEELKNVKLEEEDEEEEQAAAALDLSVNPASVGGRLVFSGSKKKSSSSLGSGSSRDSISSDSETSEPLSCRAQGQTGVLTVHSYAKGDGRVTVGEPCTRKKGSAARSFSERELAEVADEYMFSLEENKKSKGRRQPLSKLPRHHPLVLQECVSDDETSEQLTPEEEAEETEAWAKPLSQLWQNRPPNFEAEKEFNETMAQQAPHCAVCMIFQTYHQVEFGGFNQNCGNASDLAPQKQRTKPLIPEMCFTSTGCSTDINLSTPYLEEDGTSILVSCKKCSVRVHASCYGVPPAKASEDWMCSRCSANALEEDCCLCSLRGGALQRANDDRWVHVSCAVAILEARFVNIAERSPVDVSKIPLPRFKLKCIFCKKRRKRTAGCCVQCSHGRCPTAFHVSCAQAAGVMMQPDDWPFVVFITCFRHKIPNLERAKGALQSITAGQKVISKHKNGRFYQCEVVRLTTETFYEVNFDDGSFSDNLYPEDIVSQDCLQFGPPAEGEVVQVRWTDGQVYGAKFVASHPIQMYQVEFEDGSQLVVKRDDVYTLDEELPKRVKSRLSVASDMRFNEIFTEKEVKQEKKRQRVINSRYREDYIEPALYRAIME
An asterisk follows results filed as active; ? = inconclusive; · = no result given; [ ] = another dose, or the depositor's remark. The call rests on the fitted dose curve; in most records, active means well fitted inhibition curve with a large enough effect; inconclusive means small, poorly fitted or top-dose-only effect; inactive means no such curve, though single readings can be large or run the other way. Potency means the concentration at half of the fitted maximal effect.

SMILES	G9a block	BAZ2B block	L3MBTL1 inh	HP1b chromo inh	JMJD2A Tudor
Cc1noc(NS(=O)(=O)c2ccc(NC(=O)c3cc(F)c(F)c(F)c3F)cc2)c1C	?	16%	9%	36%	-4%
Oc1c(Br)cc(Br)cc1/C=N/c1nc2c(s1)CCCC2	·	·	·	-29%	-33%
Cc1ccc2cc(C)c3nnc(SCC(=O)N4CCN(C(=O)c5ccco5)CC4)n3c2c1	50µM*	-2%	·	5%	-21%
COc1ccccc1CNC(=O)COC(=O)c1cccc(S(=O)(=O)N2CCOCC2)c1	13µM*	-1%	6%	13%	-3%
COc1ccc(CNS(=O)(=O)c2ccc3c(c2)CC(C)N3C(=O)C2CC2)cc1 (stereo not given)	-3%[59 µM]	-6%	·	32%	-14%
O=c1c(Cc2ccc(F)cc2)c(O)ccn1CCc1cnc[nH]1	-2%	-10%	6%	27%	-19%
O=C(CCc1ccc(O)c(O)c1)NNC(=S)NCCc1ccccc1	-1%[59 µM]	3%	-13%	23%	?
O=C(CCC(=O)c1ccc(Cl)cc1)OCc1nc2ccsc2c(=O)[nH]1	11%[0.501 µM]	-5%	11%	36%	14%
COc1ccc(N2Cc3cccc(C(=O)Nc4ccc(C)c(C)c4)c3C2=O)cc1	-24%[59 µM]	?	·	15%	-24%
CCOC(=O)c1c(/N=C/N(C)C)sc(/C=N/Nc2ccccc2)c1-c1ccccc1Cl	40µM*	-7%	0%	11%	?
Cc1cc(Br)cc(C=Nc2ccc(N3CCOCC3)cc2)c1O	·	·	·	32%	-11%
O=C(NCCc1ccccc1)c1cc2ncc(Br)cn2n1	-7%[12.7 µM]	50µM*	·	31%	-25%
COCC(=O)Oc1c(Sc2ccc(C)cc2)c(C)nn1C(C)(C)C	?	43%	·	77%	39%
Cc1ccc(CNC(=O)C2CCN(c3nc4ccccc4n(C)c3=O)CC2)cc1	?	-8%	·	14%	-11%
Cc1cccc(N=CC=C2OC(C)(C)C(C)(C)O2)c1	?	-14%	1%	31%	-14%
Cn1cc(S(=O)(=O)N2CCCCCC2)cc1C(=O)N1CCN(c2cccc(Cl)c2)CC1	4%[59 µM]	?	·	0%[57 µM]	-36%
COC(=O)/C=C1\N/C(=N\c2nc(C)cc(C)n2)N(c2ccc(C)c(C)c2)C1=O	?	-30%	9%	30%	28µM*
CC1Cc2cc(S(=O)(=O)NCc3ccc(N(C)C)cc3)ccc2N1C(=O)C1CCC1 (stereo not given)	11µM*	35µM*	·	-21%	45µM*
COc1cccc(-c2nc(SCC(=O)Nc3ccc4c(c3)OCCO4)c(-c3ccccc3)[nH]2)c1	?	-33%	·	17%	?
COc1ccc(Cl)c2c1[nH]c1nc(SCc3cccnc3)nnc12	?	-11%	-10%	28%	-1%
NC(Cc1ccc(O)c([N+](=O)[O-])c1)C(=O)O (stereo not given)	?	50µM*	0%	-5%	?
CN1CCN(C(=O)CCN2C(=O)/C(=C\c3ccc(Cl)cc3Cl)SC2=S)CC1	·	?	-8%	?	16µM*
COc1ccc(S(=O)(=O)N2CCN(Cc3cccc(OC)c3)CC2)cc1	9%	5%	-3%	45%	-4%
ClCC1NCC(c2ccccc2Cl)c2c1[nH]c1ccccc21 (stereo not given)	?	45µM*	·	10%	?
O=C(NCCc1ccc(F)cc1)C(=O)NCC(c1cccs1)S(=O)(=O)c1ccc(F)cc1 (stereo not given)	10%[59 µM]	-3%	·	1%	-19%
SMILES	G9a block	BAZ2B block	L3MBTL1 inh	HP1b chromo inh	JMJD2A Tudor
COc1ccc([N+](=O)[O-])cc1NS(=O)(=O)c1ccc(Cl)c(C(=O)Nc2sc3c(c2C#N)CCCCC3)c1	-31%	-17%	-4%	·	·
S=c1[nH]nc(-c2n[nH]c3c2CCC3)n1/N=C/C=C/c1ccccc1	·	-11%	·	5%	50µM*
COc1ccc(NC(=O)C(=O)NCCc2csc3nc(-c4ccccc4F)nn23)cc1OC	8%[59 µM]	0%	·	27%[57 µM]	-4%
Cc1cccc(OCCCC(=O)Nc2ccc(S(N)(=O)=O)cc2)c1	-26%	-17%	7%	48%	5%
CC1=C(c2ccc(C)cc2)S(=O)(=O)N(Cc2ccc(C(=O)NCc3ccccc3)cc2)C1=O	-3%[59 µM]	-16%	·	?	-28%
Cc1ccc(OCCCC(=O)Nc2cc(S(=O)(=O)N3CCOCC3)ccc2N2CCOCC2)cc1	56µM*	-5%	-7%	1%	-18%
C#CCOCCOCCOCCNc1nc(N2CCN(C(=O)CCCCCCCCCCNC(=O)[C@@H](CCSC)n3cc(CCO)nn3)CC2)nc(N2CCN(C(=O)CCCCCCCCCCNC(=O)[C@H]([C@@H](C)CC)n3cc(CCCCCN)nn3)CC2)n1	19%[2.33 µM]	?	0%	?	56µM*
Cc1nn(-c2ccccc2)c(C)c1C(=O)OCC(=O)Nc1ccccc1	-22%[59 µM]	-2%	3%	27%	-10%
COCCn1c(C)cc(C(=O)COc2cccnc2[N+](=O)[O-])c1C	?	-31%	·	11%	-28%
COc1ccccc1Cn1c(=S)[nH]c2cc(C(=O)NCCCN3CCOCC3)ccc2c1=O	35µM*	-36%	·	39%	-23%
Cc1cc(C)[n+](-c2ccc(Oc3ccccc3)c(S(=O)(=O)[O-])c2)[nH]1	?	-17%	-3%	9%	50µM*
O=C(CSc1nnc(-c2ccccn2)n1Cc1ccccc1)NC1CCCC1	-30%	89µM*	-8%	27%	-2%
Cc1ccc(-c2csc(NC(=O)CSC3=NCCS3)n2)cc1	1%[59 µM]	-3%	-6%	51%	15%
O=C(CSc1ccc([N+](=O)[O-])cc1)Nc1ccccc1N1CCOCC1	·	·	-1%	1%	-34%
O=C(O)C1Cc2[nH]cnc2C(c2ccccc2O)N1 (stereo not given)	17%[59 µM]	0%	4%	18%	89µM*
Cc1c(Cl)cccc1Nc1n[nH]c(=S)s1	·	·	·	50µM*	11µM*
CCOC(=O)c1c(NC(=O)c2ccccc2C)sc2c1CCCC2	7.9µM*	-1%	·	66%	85%
COc1cc(OC)c(NC(=O)Nc2cccc(OCc3cc(=O)n4ccccc4n3)c2)cc1Cl	?	-37%	·	14%[57 µM]	-35%
Nc1ncnc2c1ncn2[C@@H]1O[C@H](CNS(=O)(=O)c2ccc3c(c2)CCN(C(=O)C(F)(F)F)C3)[C@@H](O)[C@H]1O	·	·	0%	48%	-5%
O=C(NC(=S)N1CCCCCC1)C1CC1	28µM*	0%	-2%	6%	-24%
N=c1n(CCN2CCCCC2)c2ccccc2n1CC(=O)c1cccc([N+](=O)[O-])c1	45µM*	?	-5%	14%	-24%
O=C(Oc1c(CN2CCOCC2)cc(Cl)c2cccnc12)c1cccs1	26%	·	-85%	25%	?
